Measurements as given in PubChem BioAssay (NCI).
The panel holds about 83,000 compounds, 20% with a hit somewhere; the sample as a whole holds those more often.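 Percent growth is the endpoint: 0 to 100 indicates growth inhibition (40 means 60% inhibition), 0 means no net growth, and negative values indicate cell death.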 Unmarked numbers belong to inactive results. The source made the active and inactive calls. The calls were made as follows: active = growth percent below 10; inactive = the rest.

These compounds were tested on A498 renal (assay: NCI-60 one-dose screen, 48 h (100 = growth as untreated, 0 = no growth, -100 = all killed)). Settings: 10 µM unless noted.

| Structure (SMILES) | growth |
| --- | --- |
| O=c1[nH]c2ccc(Cl)cc2cc1CSc1ccccc1Nc1nccc(-c2ccc(Cl)cc2)n1 | 88.1% |
| CC(C)(C)OC(=O)N1C(=O)c2c(c3c4ccccc4[nH]c3c3ccc4ccccc4c23)C1=O | -2.67% (active) |
| CNC(=O)c1cc(-c2ccc(NC(=O)Nc3ccc(N4CCN(C)CC4)c(C(F)(F)F)c3)cc2)nc2cccnc12 | 40.9% |
| C/C(=N/NC(N)=S)c1ccc(Nc2nc(SCC(C)C)nc(-c3ccc(F)cc3)c2C#N)cc1 | 15.9% |
| CCCCN1C(=O)/C(=c2\sc3n(c2=O)C2C(NN=3)N(CC)C(=O)N2CC)c2cc(Cl)ccc21 (stereo unspecified) | 27.6% |
| COc1cc(-c2nc3ccc(-c4nnc(SCC(=O)Nc5ccc(C(C)=O)cc5)o4)cc3[nH]2)cc(OC)c1OC | 95.4% |
| N#Cc1c(-c2ccc(Cl)cc2)nc(SCc2ccc(F)cc2)nc1N1CCNCC1 | 65% |
| Cn1cc(-c2cc(N)n3nc(-c4cn(C)c5ccc(Br)cc45)cc3n2)c2cc(Br)ccc21 | 102% |
| Cc1cc(C(=O)Nc2sc3c(c2C(N)=O)CCC(=O)C3)ccc1OCCN1CCCCC1 | 120% |
| NS(=O)(=O)c1ccc(Nc2nc(SCC(=O)c3ccc(Cl)cc3)nc3ccccc23)cc1 | 74.8% |
| CC(C)(C)Nc1nc2c(OCCc3ccccc3)cccn2c1-c1ccc(O)cc1 | 103% |
| CCOc1ccc2nc(NC(=O)c3ccc(C(F)(F)F)cc3)sc2c1 | 95.7% |
| N#Cc1c(-c2ccc(Cl)cc2)nc(SCc2ccc([N+](=O)[O-])cc2)nc1N1CCNCC1 | 44.7% |
| Cc1cccc(/C=C/c2nn3c(-c4ccco4)nnc3s2)c1 | 77.5% |
| Cc1sc2c(c1C)c(=O)nc1c(-c3nc(-c4ccc(F)cc4)no3)n[nH]n12 | 98.6% |
| C[C@@H]1CN(c2ccc3ncc(C#Cc4cncc(C(=O)Nc5ccc(CN6CCN(C)CC6)c(C(F)(F)F)c5)c4)n3n2)C[C@H](C)O1 | -90.4% (active) |
| Nc1c(C(=O)Nc2ccc(Cl)cc2)sc2nc(-c3cnccn3)cc(-c3cccs3)c12 | 82.3% |
| O=c1[nH]c2ccccc2cc1CSc1ccccc1Nc1nccc(-c2ccc(C(F)(F)F)cc2)n1 | 85.5% |
| Cc1c(Nc2nnc(SCC(=O)Nc3sc4c(c3C#N)CCCC4)s2)c(=O)n(-c2ccccc2)n1C | 109% |

| Structure (SMILES) | growth |
| --- | --- |
| CS(=O)(=O)c1ccc(-c2nc3ccccn3c2C=Nc2ccc(Cl)cc2)cc1 | 79.1% |
| N[C@@H](Cc1cn(-c2c3ccccc3nc3ccccc23)nn1)C(=O)O | 102% |
| CC(C)(C)Nc1nc2c(OCCc3ccccc3)cccn2c1-c1cccc(F)c1 | -18.9% (active) |
| CCN1C(=S)N(c2ccccc2)C2NC(=O)N(/N=C/C=C/c3ccccc3OC)C21 (stereo unspecified) | 95% |
| CCOC(=O)c1csc(NC(=O)CSc2nc3sc4c(c3c(=O)n2-c2ccc(Cl)cc2)CCCC4)n1 | 88.1% |
| Cc1ccc(CNS(=O)(=O)/N=C2\NC(=O)NC2=C(Cl)Cl)cc1 | 56.7% |
| CO/N=C1\CCc2c(sc(NC(=O)c3cccc(C(F)(F)F)c3)c2C(N)=O)C1 | -43.3% (active) |
| O=C(CSc1nc2sc3c(c2c(=O)n1-c1ccc(Cl)cc1)CCCC3)N/N=C/c1ccc(F)cc1 | 96.8% |
| CN1CCN(Cc2ccc(NC(=O)c3cncc(C#Cc4cnc5[nH]ncc5c4)c3)cc2C(F)(F)F)CC1 | -5.79% (active) |
| CC(C)(C)Nc1nc2c(OCCc3ccccc3)cccn2c1-c1ccc(Cl)cc1 | 56% |
| N#Cc1c(-c2ccc(Cl)cc2)nc(SCc2ccccc2)nc1N1CCNCC1 | 79.7% |
| COc1ccc(/C=C/C(=O)c2ccc(NC(=O)CSc3nnc(-c4ccc5nc(-c6ccc(Cl)cc6)[nH]c5c4)o3)cc2)cc1 | 111% |
| CC(=O)Nc1cc(F)cc(-c2ccc3[nH]cc(-c4ccccc4)c3n2)c1 | -20.1% (active) |
| C=CCSc1ccc2c(c1)C(N1CCNCC1)=Nc1ccccc1O2 | 75.1% [8.25 µM] |
| Fc1ccc(-c2nc(C(Cl)Cl)nc3cc(-c4ccccc4)nn23)cc1 | -42.7% (active) |
| COc1ccc(NC2=C(Cl)C(=O)C(C)=C(C)C2=O)cc1OC | 93.2% |
| O=C1[C@H]2Cc3c([nH]c4ccccc34)[C@@H](c3ccc(Br)cc3)N2C(=O)CN1C1CCN(Cc2ccccc2)CC1 | 61% |
| Cn1c(SCC(=O)c2cccs2)nc2ccccc2c1=O | 63.9% |
| C/C(=C(/c1ccc(Cl)cc1)c1ccc(OCCN)cc1)c1ccc(C)cc1 | 97.4% |

These compounds were tested on CCRF-CEM leukemia in the same assay as above. Settings: 10 µM unless noted.

| Structure (SMILES) | growth |
| --- | --- |
| O=c1[nH]c2ccc(Cl)cc2cc1CSc1ccccc1Nc1nccc(-c2ccc(Cl)cc2)n1 | 90.6% |
| CC(C)(C)OC(=O)N1C(=O)c2c(c3c4ccccc4[nH]c3c3ccc4ccccc4c23)C1=O | 44.4% |
| CNC(=O)c1cc(-c2ccc(NC(=O)Nc3ccc(N4CCN(C)CC4)c(C(F)(F)F)c3)cc2)nc2cccnc12 | -15.1% (active) |
| C/C(=N/NC(N)=S)c1ccc(Nc2nc(SCC(C)C)nc(-c3ccc(F)cc3)c2C#N)cc1 | 51.7% |
| CCCCN1C(=O)/C(=c2\sc3n(c2=O)C2C(NN=3)N(CC)C(=O)N2CC)c2cc(Cl)ccc21 (stereo unspecified) | 72.2% |
| COc1cc(-c2nc3ccc(-c4nnc(SCC(=O)Nc5ccc(C(C)=O)cc5)o4)cc3[nH]2)cc(OC)c1OC | 104% |
| N#Cc1c(-c2ccc(Cl)cc2)nc(SCc2ccc(F)cc2)nc1N1CCNCC1 | 37% |
| Cn1cc(-c2cc(N)n3nc(-c4cn(C)c5ccc(Br)cc45)cc3n2)c2cc(Br)ccc21 | 22.8% |
| Cc1cc(C(=O)Nc2sc3c(c2C(N)=O)CCC(=O)C3)ccc1OCCN1CCCCC1 | 77.1% |
| NS(=O)(=O)c1ccc(Nc2nc(SCC(=O)c3ccc(Cl)cc3)nc3ccccc23)cc1 | 92.4% |
| CC(C)(C)Nc1nc2c(OCCc3ccccc3)cccn2c1-c1ccc(O)cc1 | 38.5% |
| CCOc1ccc2nc(NC(=O)c3ccc(C(F)(F)F)cc3)sc2c1 | 92.1% |
| N#Cc1c(-c2ccc(Cl)cc2)nc(SCc2ccc([N+](=O)[O-])cc2)nc1N1CCNCC1 | -14% (active) |
| Cc1cccc(/C=C/c2nn3c(-c4ccco4)nnc3s2)c1 | 99.4% |
| Cc1sc2c(c1C)c(=O)nc1c(-c3nc(-c4ccc(F)cc4)no3)n[nH]n12 | 104% |
| C[C@@H]1CN(c2ccc3ncc(C#Cc4cncc(C(=O)Nc5ccc(CN6CCN(C)CC6)c(C(F)(F)F)c5)c4)n3n2)C[C@H](C)O1 | 3.83% (active) |
| Nc1c(C(=O)Nc2ccc(Cl)cc2)sc2nc(-c3cnccn3)cc(-c3cccs3)c12 | 88.6% |
| O=c1[nH]c2ccccc2cc1CSc1ccccc1Nc1nccc(-c2ccc(C(F)(F)F)cc2)n1 | 87.4% |
| Cc1c(Nc2nnc(SCC(=O)Nc3sc4c(c3C#N)CCCC4)s2)c(=O)n(-c2ccccc2)n1C | 99.4% |

| Structure (SMILES) | growth |
| --- | --- |
| CS(=O)(=O)c1ccc(-c2nc3ccccn3c2C=Nc2ccc(Cl)cc2)cc1 | 61.8% |
| N[C@@H](Cc1cn(-c2c3ccccc3nc3ccccc23)nn1)C(=O)O | 97.3% |
| CC(C)(C)Nc1nc2c(OCCc3ccccc3)cccn2c1-c1cccc(F)c1 | 3.62% (active) |
| CCN1C(=S)N(c2ccccc2)C2NC(=O)N(/N=C/C=C/c3ccccc3OC)C21 (stereo unspecified) | 92.3% |
| CCOC(=O)c1csc(NC(=O)CSc2nc3sc4c(c3c(=O)n2-c2ccc(Cl)cc2)CCCC4)n1 | 100% |
| Cc1ccc(CNS(=O)(=O)/N=C2\NC(=O)NC2=C(Cl)Cl)cc1 | 16.1% |
| CO/N=C1\CCc2c(sc(NC(=O)c3cccc(C(F)(F)F)c3)c2C(N)=O)C1 | 67.9% |
| O=C(CSc1nc2sc3c(c2c(=O)n1-c1ccc(Cl)cc1)CCCC3)N/N=C/c1ccc(F)cc1 | 65.9% |
| CN1CCN(Cc2ccc(NC(=O)c3cncc(C#Cc4cnc5[nH]ncc5c4)c3)cc2C(F)(F)F)CC1 | 20.1% |
| CC(C)(C)Nc1nc2c(OCCc3ccccc3)cccn2c1-c1ccc(Cl)cc1 | 6.47% (active) |
| N#Cc1c(-c2ccc(Cl)cc2)nc(SCc2ccccc2)nc1N1CCNCC1 | 45.9% |
| COc1ccc(/C=C/C(=O)c2ccc(NC(=O)CSc3nnc(-c4ccc5nc(-c6ccc(Cl)cc6)[nH]c5c4)o3)cc2)cc1 | 59.9% |
| CC(=O)Nc1cc(F)cc(-c2ccc3[nH]cc(-c4ccccc4)c3n2)c1 | 16.9% |
| C=CCSc1ccc2c(c1)C(N1CCNCC1)=Nc1ccccc1O2 | 66.6% [8.25 µM] |
| Fc1ccc(-c2nc(C(Cl)Cl)nc3cc(-c4ccccc4)nn23)cc1 | 29.9% |
| COc1ccc(NC2=C(Cl)C(=O)C(C)=C(C)C2=O)cc1OC | 15.3% |
| O=C1[C@H]2Cc3c([nH]c4ccccc34)[C@@H](c3ccc(Br)cc3)N2C(=O)CN1C1CCN(Cc2ccccc2)CC1 | 15.5% |
| Cn1c(SCC(=O)c2cccs2)nc2ccccc2c1=O | 80.3% |
| C/C(=C(/c1ccc(Cl)cc1)c1ccc(OCCN)cc1)c1ccc(C)cc1 | 98.9% |
